Screening results: PubChem, National Center for Advancing Translational Sciences (NCATS)
Pf growth 96h = inhibits malaria parasite growth, 96 h; P. falciparum luciferase reporter growth, 96 h; Potency, µM (top dose mostly 28.7 µM), inactives show at the top dose activity change, negative = inhibition, most hits filed as inhibitors; actives 6.9% (n = 320,000); further: potency means the concentration at half of the fitted maximal effect; on the % scale 0 is the no-effect control and ±100 the full control effect
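P. falciparum expressing integrated firefly luciferase grown in erythrocytes (2% hematocrit, 0.05% parasitemia final) with compounds for 96 hours at 37 C, 5% CO2. Growth inhibition read as loss of luminescence after adding luciferase detection reagent.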
Pf growth 48h = inhibits P. falciparum growth in the first generation, 48 h; Potency, µM (doses to about 28.7 µM), for inactives: at the highest dose activity change, negative = inhibition, hits mostly inhibitors; actives 5.9% (n = 310,000); P. falciparum luciferase growth in erythrocytes, 48 h; further: potency means the concentration at half of the fitted maximal effect; on the % scale 0 is the no-effect control and ±100 the full control effect
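In quantitative HTS format, infected erythrocytes bearing luciferase-reporter parasites were treated for a single generation at 37 C. Luminescence after adding detection reagent served as the growth measure.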
CHX counter = affects cycloheximide protein synthesis inhibition readout, counter-screen. cell reporter, cycloheximide protein synthesis inhibition counterscreen. max response, %. actives 12% (n = 300,000); in the data active means max response mostly above about 13%, no sharp cut-off; inactive means mostly below about 14%; further: read at 38.3 µM for the half of the compounds with a filed dose; 0% is about no effect
Shiga inhibitor = blocks Shiga toxin action in Vero cells | Vero cells, Shiga toxin protein synthesis inhibition reporter | inhibition, % at 38.7 µM | actives 9.2% (n = 290,000); in the data active means inhibition mostly above about 28%, no sharp cut-off; inactive means mostly below about 43%; further: 0% is about no effect
LmPK inhibitor = LmPK (Leishmania mexicana) enzyme inhibition; Q27686; purified LmPK, Kinase-Glo ATP luminescence, 1 h; Potency, µM (top dose mostly 57.5 µM), for inactives: at the highest dose activity change, negative = inhibition, hits mostly inhibitors; actives 0.37% (n = 290,000); further: potency means the concentration at half of the fitted maximal effect; on the % scale 0 is the no-effect control and ±100 the full control effect
Target sequence (Q27686 whole entry, looked up): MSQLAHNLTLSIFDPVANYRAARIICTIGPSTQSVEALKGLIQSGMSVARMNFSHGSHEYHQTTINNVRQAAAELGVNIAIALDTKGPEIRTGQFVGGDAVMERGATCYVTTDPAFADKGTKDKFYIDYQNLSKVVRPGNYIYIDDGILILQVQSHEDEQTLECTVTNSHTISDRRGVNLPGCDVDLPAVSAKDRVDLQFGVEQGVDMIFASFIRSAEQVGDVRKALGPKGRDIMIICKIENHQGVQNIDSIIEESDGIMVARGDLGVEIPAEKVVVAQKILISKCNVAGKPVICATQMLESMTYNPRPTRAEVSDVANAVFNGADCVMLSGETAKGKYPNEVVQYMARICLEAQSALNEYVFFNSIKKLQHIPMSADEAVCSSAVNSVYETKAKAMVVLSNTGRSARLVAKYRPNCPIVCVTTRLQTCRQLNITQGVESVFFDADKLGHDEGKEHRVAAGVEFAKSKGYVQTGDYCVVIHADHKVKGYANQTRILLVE
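Kinase-Glo luminescence read after 1 h RT reaction of 0.1 nM LmPK with 0.5 mM PEP and 0.1 mM ADP. Activity scaled between uninhibited and enzyme-free controls.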
Starred values were filed as active, the others as inactive; [ ] = another dose, or the depositor's remark. Compounds with a hit are over-represented: about 22% of the library has one in this group of screens. Unless noted, the call rests on the fitted dose curve; in most records, active means well fitted inhibition curve with a large enough effect; inconclusive means small, poorly fitted or top-dose-only effect, or another doubt; inactive means no such curve, though single readings can be large or run the other way.

For O=C(/C=C\Nc1ccccc1Br)c1ccc2c(c1)OCO2 the results were Pf growth 96h inconclusive, Pf growth 48h 252.3%, CHX counter -2.8, Shiga inhibitor -5.7 and LmPK inhibitor 6.2%.
COC(=O)c1sccc1NC(=O)Nc1ccc(C)cc1 was read as Pf growth 96h 2.0%, Pf growth 48h 190.4%, CHX counter 45.5*, Shiga inhibitor 86.5* and LmPK inhibitor -21.7%.
O=C(Nc1ccc(F)cc1)C1CCCN(S(=O)(=O)c2cccc3nonc23)C1 (configuration not stated) was read as Pf growth 96h 3.7µM*, Pf growth 48h -20.2%, CHX counter -0.7, Shiga inhibitor -6.3 and LmPK inhibitor -2.4%.
For Cc1ccc(CC(=O)N2CCN(c3ccccn3)CC2)cc1 the results were Pf growth 96h -14.2%, CHX counter -2.4, Shiga inhibitor 12.2 and LmPK inhibitor -0.1%.
Screening O=C(O)CCn1nnc2ccccc21 returned Pf growth 96h 21.6%, Pf growth 48h 24.3%, CHX counter 6.5, Shiga inhibitor 6.1 and LmPK inhibitor -0.6%.
`CCOc1ccc(NC(=O)CN(C)S(=O)(=O)c2cccc3cccnc23)cc1` gave Pf growth 96h inconclusive, Pf growth 48h 4.3%, CHX counter 5.6, Shiga inhibitor -9.2 and LmPK inhibitor 1.3%.
For CCCOc1ccc(/C(O)=C2/C(=O)C(=O)N(CCCn3ccnc3)C2c2ccco2)cc1 (configuration not stated) the results were Pf growth 96h 98.8%, Pf growth 48h 50.4%, CHX counter 27.6*, Shiga inhibitor 28.2 and LmPK inhibitor -2.3%.
For CC(NC(=O)c1ccccc1)C(=O)OCC(=O)c1ccc(Br)cc1 (configuration not stated) the results were Pf growth 96h 6.6%, Pf growth 48h 15.7%, CHX counter -0.7, Shiga inhibitor 9.7 and LmPK inhibitor -1.7%.
For c1ccc(CCn2nnnc2C(c2cccnc2)N2CCOCC2)cc1 (configuration not stated) the results were Pf growth 96h 2.62µM*, Pf growth 48h -13.6%, CHX counter 5.0, Shiga inhibitor -8.9 and LmPK inhibitor -1.4%.
`Cc1ccc(S(=O)(=O)N2CCCN(C(C)c3nc4ccccc4c(=O)[nH]3)CC2)cc1` (configuration not stated) gave Pf growth 96h 13.1µM* and Pf growth 48h inconclusive.
`COc1cccc(C(=O)Nc2ccc3c(cc2=O)[C@@H](NC(C)=O)CCc2cc(OC)c(OC)c(OC)c2-3)c1` gave Pf growth 96h inconclusive, Pf growth 48h 8.28µM*, CHX counter -2.0, Shiga inhibitor -4.6 and LmPK inhibitor -2.4%.
CCN(c1cccc(C)c1)C(C(=O)Nc1ccc(OC)cc1)c1cc2c(cc1[N+](=O)[O-])OCO2 (configuration not stated) was read as Pf growth 96h inconclusive, Pf growth 48h -5.0%, CHX counter 11.1*, Shiga inhibitor 22.3 and LmPK inhibitor -2.4%.
For CCn1c(NC(=O)c2ccc(C)cc2)c2ccccc2nc1=O the results were Pf growth 96h -2.9%, Pf growth 48h -21.6%, CHX counter -1.6, Shiga inhibitor -4.3 and LmPK inhibitor -3.8%.
CSc1sc(C(=O)NN)c2c1C1(CCC2)SCCS1 was read as Pf growth 96h inconclusive, Pf growth 48h inconclusive, CHX counter 0.9, Shiga inhibitor -3.7 and LmPK inhibitor 14.0%.
`Cc1ccc(NC(=S)NNC(=O)c2cccc([N+](=O)[O-])c2)cc1Cl` gave Pf growth 96h 0.0%, Pf growth 48h 42.6%, CHX counter -2.5, Shiga inhibitor 0.3 and LmPK inhibitor 0.5%.
Screening NS(=O)(=O)c1ccc(CCNC(=O)CNC(=O)C2CCCCC2)cc1 returned Pf growth 96h 11.7µM*, Pf growth 48h 10.4%, CHX counter -0.6, Shiga inhibitor -2.8 and LmPK inhibitor -2.4%.
CCOC(=O)C1(CCc2ccccc2)CCN(C(=O)C2=C(C)OCCO2)CC1 was read as Pf growth 96h inconclusive, Pf growth 48h -3.8%, CHX counter 22.5*, Shiga inhibitor 41.7* and LmPK inhibitor 0.4%.
`C#CCOCCOCCOCCNc1nc(N2CCN(C(=O)Cn3cc(CCCCN)nn3)CC2)nc(N2CCN(C(=O)[C@H](C)n3cc(CCCN=C(N)N)nn3)CC2)n1` gave Pf growth 96h 0.117µM*, Pf growth 48h -7.6%, CHX counter -3.6, Shiga inhibitor -11.6 and LmPK inhibitor -0.8%.
`Cc1cs/c(=N\N=C\c2cccc([N+](=O)[O-])c2)n1Cc1ccco1` gave Pf growth 96h 219.3%, Pf growth 48h 15.9%, CHX counter -2.0, Shiga inhibitor -8.6 and LmPK inhibitor -1.0%.
`CC1(C)CC(=O)C(C=NCCN2CCN(C3CC(=O)N(c4ccc(Cl)c(Cl)c4)C3=O)CC2)=C(O)C1` (configuration not stated) gave Pf growth 96h 1.8%, Pf growth 48h 14.8%, CHX counter 2.5, Shiga inhibitor -11.0 and LmPK inhibitor 3.7%.
Screening Cc1ccc(N2C(=O)C3CC(c4ccccc4)=C4C5C=CC(C6C(=O)N(c7ccc(C)cc7)C(=O)C56)C4C3C2=O)cc1 (configuration not stated) returned Pf growth 96h inconclusive, Pf growth 48h 13.1µM*, CHX counter -2.9, Shiga inhibitor -5.4 and LmPK inhibitor -2.9%.
For O=C(COC(=O)c1ccccc1)Nc1cc(Cl)ccc1Oc1ccccc1 the results were Pf growth 96h inconclusive, Pf growth 48h 13.3%, CHX counter -3.1, Shiga inhibitor -10.9 and LmPK inhibitor -3.1%.
Screening COc1cccc(-c2nn(C)c3sc(C(=O)NCc4ccc(C)o4)cc23)c1 returned Pf growth 96h inconclusive, Pf growth 48h inconclusive, CHX counter 23.3*, Shiga inhibitor 27.9 and LmPK inhibitor -2.4%.
For COc1ccc(NC(=O)c2nnn(CC(=O)Nc3ccc4c(c3)OCO4)c2N)c(OC)c1 the results were Pf growth 96h -5.3%, Pf growth 48h 79.8%, CHX counter 39.8, Shiga inhibitor 11.9 and LmPK inhibitor -0.5%.
CC(C)CN(C(=O)COC(=O)c1ccc2c(c1)OCO2)c1c(N)n(Cc2ccccc2)c(=O)[nH]c1=O was read as Pf growth 96h inconclusive and Pf growth 48h -3.7%.
`O=C(CNC(=O)C1(c2ccccc2)CC1)Nc1ccc(F)c(F)c1` gave Pf growth 96h 21.1% and Pf growth 48h 4.7%.
`CC(=Nc1cc(C(=O)c2ccccc2)ccc1N)C1=C(O)CC(C)(C)CC1=O` gave Pf growth 96h 15.1%, Pf growth 48h 126.8%, CHX counter 29.2*, Shiga inhibitor 124.6* and LmPK inhibitor -0.1%.
Cc1onc(-c2c(Cl)cccc2Cl)c1C(=O)N=C(N)N1CC(C)OC(C)C1 (configuration not stated) was read as Pf growth 96h 11.7µM*, Pf growth 48h 3.29µM*, CHX counter -2.0, Shiga inhibitor -2.8 and LmPK inhibitor 4.1%.
`COc1ccc(S(=O)(=O)/N=C2\C=C(Nc3ccc(O)cc3)C(=O)c3ccccc32)cc1` gave Pf growth 96h 17.8%, Pf growth 48h 0.928µM*, CHX counter 10.4, Shiga inhibitor 13.1 and LmPK inhibitor -21.3%.
`COc1cccc(CC(=O)OCC(=O)NC(Cc2ccccc2)C(C)=O)c1` (configuration not stated) gave Pf growth 96h 17.5% and Pf growth 48h inconclusive.
`CCOC(=O)c1c(NC(=S)NCc2ccccc2)sc2c1CCN(C(=O)OCC)C2` gave Pf growth 96h 5.86µM*, Pf growth 48h 11.7µM*, CHX counter -1.7, Shiga inhibitor -3.2 and LmPK inhibitor -12.6%.
Screening CCN(CC)CCCNC(=O)c1cc(-c2ccc(Cl)c(Cl)c2)on1 returned Pf growth 96h -20.5%, Pf growth 48h 10.4µM*, CHX counter -2.6, Shiga inhibitor -6.6 and LmPK inhibitor -3.5%.
